In the library only some 2% were active in any assay of this set; here they are far more common.
EP2 mod: modulates human prostaglandin E2 receptor EP2 signaling. P43116. EP2-expressing cells, cAMP HTRF FRET, PGE2 co-stimulation. induction, % at 25 µM. 0.83% of 260,000 active;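 active = compounds whose cAMP rise, as percent of the full-agonist control response, exceeds 60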;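 note: rat C6 glioma line stably carrying human EP2 under a CMV promoter; the protocol text gives 20 µM as final concentration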
CHT block: inhibits the human high affinity choline transporter; AID 488975; Q9GZV3; CHT-expressing cells, membrane potential dye, choline response; hits give low values; 0.86% of 310,000 active; B-score at 10 µM;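 active = B-score over 3 SD under the library average, and starting fluorescence ratio not unusually high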;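 note: choline stimulus applied at its EC90 after an EC20 pre-addition; B-score computed on integrated fluorescence ratio after choline addition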
Target sequence (Q9GZV3 whole entry, looked up): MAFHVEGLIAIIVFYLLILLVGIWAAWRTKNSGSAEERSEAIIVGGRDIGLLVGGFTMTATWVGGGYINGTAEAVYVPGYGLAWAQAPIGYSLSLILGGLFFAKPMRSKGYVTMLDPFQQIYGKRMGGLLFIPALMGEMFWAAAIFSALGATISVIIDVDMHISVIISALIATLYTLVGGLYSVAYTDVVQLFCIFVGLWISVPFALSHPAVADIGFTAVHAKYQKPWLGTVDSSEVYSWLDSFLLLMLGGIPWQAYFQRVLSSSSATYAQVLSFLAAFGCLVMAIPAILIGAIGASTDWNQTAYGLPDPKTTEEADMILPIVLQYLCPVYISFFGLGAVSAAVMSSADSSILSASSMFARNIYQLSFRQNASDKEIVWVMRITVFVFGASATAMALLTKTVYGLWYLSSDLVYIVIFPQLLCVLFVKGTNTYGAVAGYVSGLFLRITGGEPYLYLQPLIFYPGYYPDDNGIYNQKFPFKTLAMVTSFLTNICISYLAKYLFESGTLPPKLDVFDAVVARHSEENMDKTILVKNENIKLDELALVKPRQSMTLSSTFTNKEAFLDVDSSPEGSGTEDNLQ
CHT allo act: allosterically activates the human high affinity choline transporter; CHT-expressing cells, membrane potential dye, choline EC20; hits give high values; LV-AA mutant CHT in HEK293 cells; B-score at 10 µM; 0.49% of 310,000 active; AID 488977;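 active = initial fluorescence not abnormally high and integrated response B-score, plate-corrected, over 3 SD above library mean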
PGE2 EP2 inh: inhibitors of human EP2 prostaglandin E2 receptor. 0.52% of 260,000 active. inhibition, % at 25 µM. C6 glioma cells expressing human EP2, cAMP TR-FRET; cells stimulated with saturating PGE2;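 active = percent inhibition above 40 after rounding to a whole number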;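 note: rat C6 glioma host cells with rolipram phosphodiesterase inhibitor present; the protocol text gives 20 µM as final concentration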
EP2 confirm: human EP2 receptor cAMP induction, negative in counter-screens; calls only at 20 µM (by protocol); shares compounds with EP2 mod; 47% of 1,300 active; C6 glioma EP2 cells, cAMP HTRF induction; plus low (about EC15) PGE2 agonist;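 active = cAMP induction above 50% in the main assay while under 30% in all four parallel counter assays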;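 note: rat C6 glioma cells stably expressing human EP2 receptor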
Of the large screens only hits and unclear results are named; the others gave an inactive call (follow-up assays come after a bar, where shown).

O=C(O)CSc1ccc2ccccc2n1	EP2 mod 66.7 | EP2 confirm inactive
CSc1ncc2c(n1)-c1cc(C)ccc1SC2	EP2 mod 78.2 | EP2 confirm active
CCSc1cc(N2CCOCC2)nc(-c2ccc(Cl)cc2)n1	EP2 mod 76.0 | EP2 confirm active
CC(C)Sc1cc(N2CCOCC2)nc(-c2ccccc2)n1	EP2 mod 73.9 | EP2 confirm active
Cc1cccc(NCc2nc3ccccc3n2Cc2ccccc2)c1	EP2 mod 66.3 | EP2 confirm inactive
C=CCSc1ncnc2sc(C)c(C)c12	none | EP2 confirm inactive
CC(=O)O[C@H]1C[C@@H](OC(C)=O)C(C)(C)C2C[C@@H](OC(C)=O)[C@]3(C)C([C@H](OC(C)=O)C[C@@]4(C)[C@H](c5ccoc5)OC(=O)[C@H]5O[C@]543)[C@]21C (stereo partly specified)	EP2 mod 70.1 (no result: CHT block, CHT allo act) | EP2 confirm active
N#C/C(=C\c1c[nH]c2ccccc12)C(N)=O	none
CCCCNS(=O)(=O)c1ccc2nc(SCC(N)=O)[nH]c2c1	none
N#Cc1cc(F)c(N2CCN(C(=O)c3cccs3)CC2)cc1Cl	none (no result: CHT block, CHT allo act)
CCOc1nc2cccc(C(=O)OC(C)OC(=O)OC3CCCCC3)c2n1Cc1ccc(-c2ccccc2-c2nn[nH]n2)cc1 (stereo unspecified)	none (no result: CHT block, CHT allo act) | EP2 confirm inactive
Cc1c2cnn(CC(=O)NCCN3CCOCC3)c(=O)c2c(C)n1Cc1ccccc1	none (no result: EP2 mod, PGE2 EP2 inh)
CCC(CO)Nc1nc(NCc2ccccc2)c2ncn(C(C)C)c2n1 (stereo unspecified)	none (no result: CHT block, CHT allo act)
CCCCn1c(=O)c2ccccc2c2ccccc2c1=O	EP2 mod 82.4 | EP2 confirm active
COc1ccc(Cn2cnc([N+](=O)[O-])c2)cc1	none (no result: CHT block, CHT allo act)
O=c1c2ccccc2c(-c2ccccc2)nn1Cc1c(Cl)cccc1Cl	EP2 mod 85.3 | EP2 confirm active
N#Cc1sc2nc(N3CCCCC3)c3c(c2c1N)CCCC3	EP2 mod 73.0 | EP2 confirm active
O=C(c1cc2sccc2n1Cc1ccccc1)N1CCCc2ccccc21	EP2 mod 69.0 | EP2 confirm active
COCC(=O)N1CCn2c(nc(-c3ccc(N(C)C)cc3)c2NC(C)(C)C)C1	none (no result: CHT block, CHT allo act, PGE2 EP2 inh)
CC1CCCN(C(=O)CSCC(=O)Nc2nc(-c3cccs3)cs2)C1 (stereo unspecified)	none
CCOc1ccc(N2CC(C(=O)OCC(=O)Nc3ccc(OC)cc3)CC2=O)cc1 (stereo unspecified)	none (no result: CHT block, CHT allo act)
Cn1c(C(=O)N2CCCc3ccccc32)cc2sccc21	EP2 mod 65.8 | EP2 confirm active
Fc1ccc(-c2csc3ncnc(N4CCN(Cc5ccccc5)CC4)c23)cc1	none (no result: EP2 mod, PGE2 EP2 inh)
CCCc1nc(C(C)(C)O)c(C(=O)OCc2oc(=O)oc2C)n1Cc1ccc(-c2ccccc2-c2nn[nH]n2)cc1	none (no result: CHT block, CHT allo act)
O=C(Nc1ccc2c(c1)OCO2)c1cccc2c1C(=O)N(C1CCCCC1)C2	EP2 mod 71.1 | EP2 confirm active
O=C(N/N=C/c1cc(Br)ccc1O)c1ccncc1	none
c1ccc(-c2cc(-c3ccncc3)nc3ccc4ccccc4c23)cc1	EP2 mod 98.6 | EP2 confirm active
Cc1ccc(/C=C/c2nc3ccccc3c(=O)n2CCc2ccccc2)cc1	EP2 mod 80.7 | EP2 confirm active
CC(Sc1nc(N2CCOCC2)c2c(c1C#N)CC(C)(C)OC2)C(=O)O (stereo unspecified)	none (no result: EP2 mod, PGE2 EP2 inh)
O=C(CN1CCC(NC(=O)NC23CC4CC(CC(C4)C2)C3)CC1)Nc1ccc2c(c1)OCO2	none (no result: CHT block, CHT allo act)
CC(C)NC(=O)Cn1cc(CN2CCCC(CN3CCCC3)C2)c2ccccc21 (stereo unspecified)	none (no result: CHT block, CHT allo act)
COc1cc(NC(=O)c2csc(N)n2)cc(C(=O)Nc2cccc(C(F)(F)F)c2)c1	none
COc1ccccc1OCCN(C)C(=O)c1cc(-c2c(C)nn(C)c2C)n[nH]1	none (no result: CHT block, CHT allo act)
CCOC(=O)c1sc(=S)n(-c2ccccc2)c1N	none
O=C1N/C(=N\S(=O)(=O)Cc2ccccc2)S/C1=C/c1cc([N+](=O)[O-])ccc1O	none
O=c1[nH]c(SCc2cccc(Cl)c2)nc2c1CCCC2	EP2 mod 66.0 | EP2 confirm inactive
Cc1ccc(NCc2ccccc2OCc2ccccc2F)cc1	EP2 mod 76.4 | EP2 confirm inactive
Cc1cc(-c2sccc2C)nc(-n2cccc2)n1	EP2 mod 74.5 | EP2 confirm active
Cc1ccccc1/C=C/c1nc2ccccc2c(=O)n1CCc1ccccc1	EP2 mod 70.6 | EP2 confirm active
Cc1ccc(Cn2c(Cc3ccccc3)nc3ccccc32)cc1	EP2 mod 80.0 | EP2 confirm active
CCOC(=O)c1oc2nc(C(C)C)c3c(c2c1N)CC(C)(C)OC3	none (no result: CHT block, CHT allo act)

Assay outcomes as filed in PubChem BioAssay.
